GBA activity – modulators of human glucocerebrosidase; AID 360; P04062; purified enzyme, resorufin glucoside fluorescence (screen aimed at inhibitors), 20 min; Potency, µM; actives 1.1% (n = 48,000); in the data active means potency below about 15 µM; inconclusive means mostly about 16 µM to 33 µM;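 further: the screen sought inhibitors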
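Normal human glucocerebrosidase (0.2 nM final) was assayed with resorufin β-D-glucopyranoside (30 uM final) in 50mM citric acid/KH2PO4, 10mM sodium taurocholate, 0.01% tween-20, pH 5.9. Compounds were titrated; fluorescence (Ex 548, Em 600) read after 20 min at RT.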
TSHR agonist – TSH receptor (human) agonism | P16473 | HEK293-CNG-TSHR cells (CNG channel as cAMP sensor), membrane potential dye, cAMP | Potency, µM (highest dose often 57.1 µM), without a hit: at the top dose activation, actives largely listed as activators | actives 0.48% (n = 73,000); active means well fitted activation curve with a large enough effect in the main read-out, with a control signal flat, not every such curve was filed as active; inconclusive means small, poorly fitted or top-dose-only effect, or a change in a side signal; inactive means no such curve, though single readings can be large or run the other way; % of control where 0% means no effect;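 further: the control signal comes from parental cells without the receptor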
Target sequence (P16473 whole entry, looked up): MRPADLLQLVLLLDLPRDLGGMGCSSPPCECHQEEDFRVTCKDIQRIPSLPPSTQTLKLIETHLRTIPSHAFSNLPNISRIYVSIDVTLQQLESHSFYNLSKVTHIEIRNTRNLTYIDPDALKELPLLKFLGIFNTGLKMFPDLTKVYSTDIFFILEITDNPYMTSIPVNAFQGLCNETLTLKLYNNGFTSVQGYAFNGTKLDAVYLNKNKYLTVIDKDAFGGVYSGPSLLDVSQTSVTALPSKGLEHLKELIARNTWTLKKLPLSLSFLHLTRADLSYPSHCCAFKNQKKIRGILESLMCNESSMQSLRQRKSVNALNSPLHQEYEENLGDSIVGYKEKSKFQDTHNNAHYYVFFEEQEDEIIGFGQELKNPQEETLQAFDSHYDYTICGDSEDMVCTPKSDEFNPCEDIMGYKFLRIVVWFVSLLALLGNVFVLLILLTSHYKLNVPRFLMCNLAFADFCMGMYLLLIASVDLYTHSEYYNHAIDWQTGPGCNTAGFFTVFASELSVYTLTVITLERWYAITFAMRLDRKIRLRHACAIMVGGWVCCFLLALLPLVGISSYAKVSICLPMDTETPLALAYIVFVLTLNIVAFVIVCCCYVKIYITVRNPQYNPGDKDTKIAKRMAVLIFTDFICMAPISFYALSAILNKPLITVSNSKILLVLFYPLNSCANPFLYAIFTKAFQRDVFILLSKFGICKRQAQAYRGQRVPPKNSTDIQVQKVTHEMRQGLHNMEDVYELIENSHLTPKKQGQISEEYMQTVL
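cAMP rise detected as CNG-channel membrane depolarization by fluorescent dye (emission 590 nm), 30 min after compound, following 60 min dye loading containing 100 uM RO 20-1724 at room temperature. Cells: TSHR/CNG HEK 293, with parental CNG HEK 293 as control.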
HEK293 cAMP ctrl – counter-screen for TSHR agonists: cAMP increase in parental HEK293; Potency, µM (top dose mostly 57.1 µM), inactives show top-dose activation, hits mostly activators; parental HEK293 CNG cAMP sensor, membrane potential fluorescence; actives 2.5% (n = 73,000); AID 938; active means well fitted activation curve with a large enough effect; inconclusive means small, poorly fitted or top-dose-only effect; inactive means no such curve, though single readings can be large or run the other way; further: % of control where 0% means no effect; nearly all actives have a fitted effect of over 55% in size
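Parental HEK 293 cells stably expressing a modified CNG channel (no TSHR) report cAMP rise as membrane depolarization. Membrane potential dye with 100 uM RO 20-1724 was loaded for 60 min at room temperature, then compound added for 30 min; fluorescence read at 590 nm.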
Bst PK mod – pyruvate kinase (B. stearothermophilus) modulation. purified pyruvate kinase, luminescence ATP production; ribose 5-phosphate activator present at AC10. actives 1.2% (n = 51,000). Potency, µM. AID 361; in the data active means potency below about 11 µM; inconclusive means mostly about 12 µM to 25 µM;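 the screen sought inhibitors and activators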;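 further: scaled between full activation by ribose 5 phosphate and full inhibition by luteolin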
Active calls of the source: *; i = inactive; ? = inconclusive; · = no result shown; [ ] = remark or other dose. In the library only some 4% were active in any assay of this set; here they are far more common. Potency means the concentration at half of the fitted maximal effect.

SMILES	GBA activity	TSHR agonist	HEK293 cAMP ctrl	Bst PK mod
Cc1nc2cc(NC(=O)N3c4ccccc4CC3C)ccc2n1C (stereo unspecified)	?	-3%	-1%	9.5*
O=C(CSCc1nc2ccccc2[nH]1)N1CCN(c2ccc(F)cc2)CC1	>77	26%	16%	>57
C=CCOC(=O)C(C(C)=O)C(NC(=O)OC)c1ccc(Cl)cc1 (stereo unspecified)	·	·	13%[11.4 µM]	·
CCOC(=O)C1=C(CSc2nc3c(cc2C#N)CN(C)CC3)OC(N)=C(C#N)C1c1ccccc1 (stereo unspecified)	·	·	·	>26
Cn1c(C[C@@H](O)c2nc3ccccc3n2C)nc2ccccc21	·	-1%[11.4 µM]	11%[11.4 µM]	·
COc1cccc(C(=O)Nc2ccc3nc(N4CCOCC4)cc(C)c3c2)c1	·	-19%	0%	·
C[C@@]12CCC(=O)C=C1CC[C@H]1[C@H]3CC[C@](O)(C(=O)CO)[C@]3(C)CC[C@@H]12	·	·	6%	·
CCN1C(C)=C(C(=O)OC)C(c2ccccc2)N2C(=O)[C@](O)(C(=O)OC)C(c3ccccc3)C(C(=O)c3ccccc3)=C12 (stereo partly specified)	·	?	4µM*	·
CCCc1nc2ccccc2c(C(=O)OC2CCOC2=O)c1CC (stereo unspecified)	12*	15%	20%	>57
Cc1ccc(C)c(S(=O)(=O)Nc2ccccc2C(=O)Nc2cc(C)on2)c1	4.8*	9%	28%	>57
NC1=NC(=Nc2ccccc2)c2ccccc21	10*	-4%	-8%	>57
S[C@@H]1CCCN(Cc2ccccc2)C1	·	0%[11.4 µM]	19%[11.4 µM]	·
O=C(NCC12CC3CC(CC(C3)C1)C2)c1nn2c(c1Cl)NC(c1ccco1)CC2C(F)(F)F (stereo unspecified)	14*	-4%	-7%	>57
COCCn1c(=S)[nH]c2cc(C(=O)N3CCc4ccccc43)ccc2c1=O	>77	?	16µM*	>57
CCCCS/C(=C(/C#N)C(N)=O)c1cc2c([nH]1)CCCC2	>77	?	5µM*	>57
COc1ccc(CN2C(=O)[C@@H]3C(c4ccccc4Cl)=NO[C@@H]3C2=O)cc1	·	·	2%	>57
COCc1nc2ccccc2n1Cc1ccccc1	>77	19%	29%	>57
CCCCNN	·	-6%[11.4 µM]	1%[11.4 µM]	·
COc1ccc(OC)c2[nH]c(=O)c(CCNC(=O)c3ccc(S(=O)(=O)N(C)C)cc3)cc12	>77	-6%	-4%	>57
COc1ccc(CNc2nc(-c3ccc(N(C)C)cc3)nc3ccccc23)c(OC)c1	·	-20%	-21%	·
COCCOC(=O)C1=C(C)Nc2nc(C)nn2C1c1ccc(F)cc1 (stereo unspecified)	>77	-4%	5%	>57
Cn1c2ccc(F)cc2c2ncn(CCN3CCOCC3)c(=O)c21	>77	3%	-11%	·
O=C(COc1ccc(Cl)cc1Cl)N1CCCCCC1	·	?	4µM*	·
O=C(c1ccco1)N1CCN(C(=O)c2cc(-c3ccncc3)nc3ccc(Br)cc23)CC1	>77	8%	-21%	7.6*
CC12C=C(/C=C/c3ccccc3)C(C)(C1)C(c1ccccc1)CC2=O (stereo unspecified)	·	-3%[11.4 µM]	7%[11.4 µM]	·
SMILES	GBA activity	TSHR agonist	HEK293 cAMP ctrl	Bst PK mod
Oc1c(C=Nc2cccnc2)sc2ccccc12	·	·	·	11*
CCOC(=O)N1CCN(c2cc(NCCC(=O)O)c3c4c(onc24)-c2ccccc2C3=O)CC1	>77	-18%	-16%	i
N[C@H](Cc1cccc(-c2ccccc2CP(=O)(O)O)c1)C(=O)O	·	6%	14%	·
COc1ccc2[nH]c(=O)c(CN(Cc3nnnn3Cc3ccco3)C3CCCCC3)cc2c1	i	4%	20%	·
C=CCn1c(SCC(=O)Nc2cccc(C(=O)OC)c2)nnc1C(C)NC(=O)c1cccs1 (stereo unspecified)	>77	7%	-4%	>57
c1c2c(cc3sc(N4CCOCC4)nc13)OCCO2	>77	29%	-4%	4.4*
CCCCC(CC)COC(=O)COc1ccc(Cl)cc1Cl (stereo unspecified)	·	9%	19%	·
O=C(Nc1cccc(Cl)c1)N(CCCN1CCOCC1)Cc1ccccc1F	11*	13%	24%	>57
CCN(CC)S(=O)(=O)c1ccc(C(=O)Nc2ccc3c(c2)OCCO3)cc1	?	0%[11.4 µM]	-6%	>57
Brc1ccc(OCCOCCN2CCOCC2)cc1	·	25µM*	19%	·
CCOc1ccccc1-c1nc(-c2ccc(NC(=O)Cc3ccccc3OC)cc2)no1	>77	7%	10%	>57
COc1ccc(C(C)=O)cc1COC(=O)c1ccc2c(c1)OCO2	>77	?	32µM*	>57
CC(C)n1c(C(=O)OCC(=O)NCc2ccc3c(c2)OCO3)cc2sccc21	>77	?	7.9µM*	>57
CC(=O)NC1=C(OS(=O)(=O)c2ccc(C)cc2)CN(C)C1=O	·	3%[11.4 µM]	-1%[11.4 µM]	·
CCOc1ccc(-c2cc(C(=O)N3CCN(c4ccccn4)CC3)c3ccccc3n2)cc1	·	4%[11.4 µM]	12%	0.45*
CN1CCN(S(=O)(=O)c2ccc(N3CCN(S(=O)(=O)/C=C/c4ccccc4)CC3)nc2)CC1	13*	-1%	9%	>57
CN(C)c1ccc(/C=N/n2ncc3ccccc32)cc1	?	7%[11.4 µM]	-5%	1.9*
O=C(Nc1ccc2oc(-c3ccncc3)nc2c1)c1cccs1	>77	8%	0%	3.6*
O=C(CCSCc1ccccc1F)N1CCN(c2ccccn2)CC1	·	12%	26%	>57
CCOC(=O)CCC(NC(=O)c1ccc(NCN2C(=O)c3ccccc3C2=O)cc1)C(=O)OCC (stereo unspecified)	·	?	0.79µM*	·
CC1(C)Cc2c(sc3c2C2=NCCN2C=N3)CS1	·	·	·	>26
Cc1ccc(S(=O)(=O)N[C@H]2COC(=O)C/C=C\[C@H](C)[C@@H](NS(=O)(=O)c3ccc(C)cc3)COC(=O)C/C=C\[C@@H]2C)cc1	·	-4%[11.4 µM]	-7%[11.4 µM]	·
CSc1nc2nc(-c3ccccc3)cc(C(F)(F)F)n2n1	11*	29%	3%	>57
COc1ccc(CC[N@+]2(C)COc3cc4oc(=O)cc(C)c4cc3C2)cc1OC	·	1%[11.4 µM]	8%[11.4 µM]	·
N#Cc1nc(Cc2cccc3ccccc23)oc1NCCCN1CCOCC1	>77	·	4%	>57
SMILES	GBA activity	TSHR agonist	HEK293 cAMP ctrl	Bst PK mod
CCOC(=O)C1=C(C)Nc2nc(SC)nn2C1c1ccc(C(=O)OC)cc1 (stereo unspecified)	>77	16µM*	12%	>57
Cn1nc(-c2ccc(N3CCOCC3)c(NC(=O)COc3ccccc3)c2)c2ccccc2c1=O	·	10µM*	10%	>57
O=C(NC1CCCCCC1)C1c2ccccc2C(=O)N1Cc1ccco1 (stereo unspecified)	>77	?	13µM*	>57
COc1ccc(-c2noc(-c3ccccc3C(=O)Nc3cccc(OC)c3)n2)cc1	>77	?	13µM*	·
CCN1c2ccccc2-c2nc3ccccc3n2C1c1cccnc1 (stereo unspecified)	>77	?	32µM*	>57
COc1ccc(-n2ccnc2SCC(=O)Nc2ccccc2)cc1	>77	?	3.2µM*	>57
COc1ccc(-c2cc([C@H](O)[C@@H]3CCCCN3)c3ccccc3n2)cc1	·	6%[11.4 µM]	2%[11.4 µM]	·
Nc1nncn1C(=O)c1cccs1	>77	4%	7%	2.5*
O=C(Cc1cccs1)NCc1ccco1	>77	21%	18%	>57
O=C(Nc1ccc(OC(F)(F)F)cc1)C1=NCCN1	2*	?	?	i
Cc1ccc(-c2nc3cc(NC(=O)C(C)C)ccc3o2)cc1C	>77	11%	0%	1.7*

Screening results: PubChem BioAssay, National Center for Advancing Translational Sciences (NCATS)
